Screening data (PubChem)
Shown are actives, neighbours in structure and some others; about 17% of the full set was active somewhere.
HepG2 tox = kills HepG2 cells in TGF-b inhibitor counter-screen. HepG2 CAGA-GFP viability, ATP luminescence, 18 h. AID 588856. Potency, µM (top dose mostly 46.1 µM), without a hit: top-dose activity change, negative = cytotoxicity, most hits filed as cytotoxic. hit rate 0.76% among 410,000
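CellTiter-Glo luminescence gave cytotoxicity after 18 hours at 37 degrees C. The cells were HepG2 CAGA-GFP in 1% FBS DMEM, stimulated with 500 pg/mL TGF-beta after compound addition. %Activity was normalised to no-cell wells (complete cell-killing) and DMSO (no toxicity), and curves were fitted and classified.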
DT40 TDP1 no CPT = qHTS for Inhibitors of human tyrosyl-DNA phosphodiesterase 1 (TDP1): qHTS in cells in absence of CPT; DT40 Tdp1-/- hTDP1 cells, no CPT, ATP luminescence, 48 h; Potency, µM (highest dose often 46.2 µM), for inactives: at the top dose activity change, negative = growth inhibition, most hits filed as inhibitors; hit rate 15% among 420,000; AID 686978, 2013; note: % is set by controls: 0 for no effect and ±100 for the full control effect; nearly all actives have a fitted effect of over 55% in size
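Luminescent ATP content (CellTiter-Glo) served as the growth readout. Knockout chicken DT40 cells expressing human TDP1 were exposed to compounds without camptothecin for a minimum 48 hr at 37 °C.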
ATXN2 expr inh = reduces ATXN2 reporter expression in HEK-293 cells | HEK-293 ATXN2-luciferase reporter, luminescence, 24 h | Potency, µM (top dose mostly 57 µM), inactives show top-dose activity change, negative = inhibition, usual class: inhibitors | hit rate 0.72% among 360,000; note: % is set by controls: 0 for no effect and ±100 for the full control effect; nearly all actives have a fitted effect of over 55% in size
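qHTS (up to 57 uM final) was run with 24 h compound exposure of reporter cells at 37 °C. Each well was multiplexed: SteadyGlo luminescence measured ATXN2-luciferase expression after a fluorogenic Gly-Phe-AFC viability readout (25 uM final).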
S2 tox = cell viability loss in ATXN counter-screen | S2 cells (HEK-293 line with an ATXN2-luciferase reporter) viability, CellTiter-Fluor protease fluorescence, 24 h | Potency, µM (series often up to 56.7 µM), hits mostly cytotoxic | hit rate 0.49% among 400,000; note: nearly all actives have a fitted effect of over 40% in size
TGFb inhibitor = blocks TGF-b signaling; HepG2 CAGA-GFP TGF-b/SMAD3 reporter, GFP fluorescence, 18 h; TGF-beta stimulated, 500 pg/mL final; Potency, µM (doses to about 46.1 µM), for the others: top-dose activity, negative = inhibition, most hits filed as inhibitors; hit rate 1.2% among 410,000; note: % is set by controls: 0 for no effect and ±100 for the full control effect; nearly all actives have a fitted effect of over 65% in size
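HEPG2 CAGA-GFP reporter cells (1000/well, DMEM with 1% FBS) received compounds, then recombinant TGF-beta at 500 pg/mL final for 18 hours at 37 degrees C. Per-cell GFP summed per well was normalised to unstimulated and stimulated DMSO controls before curve fitting.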
DT40 TDP1 CPT = DT40-hTDP1 cell growth loss with CPT | Potency, µM (series often up to 46.2 µM), inactives show at the highest dose activity change, negative = growth inhibition, hits mostly inhibitors | hit rate 12% among 420,000 | chicken DT40 Tdp1-/-;hTDP1 cells + 20 nM CPT, ATP luminescence, 48 h | AID 686979; note: % is set by controls: 0 for no effect and ±100 for the full control effect; nearly all actives have a fitted effect of over 55% in size
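Cell growth measured by CellTiter-Glo luminescence after a minimum 48 h, 37 C compound exposure with 20 nM CPT in Tdp1-knockout DT40 cells stably expressing hTDP1, seeded 400/well; qHTS titration format.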
* marks the source's active call; other numbers are inactive results; i = inactive; ? = inconclusive; . = no result shown; ! = not active in a repeat; [ ] = dose if it differs, or a comment. Calls come from the whole dose curve; as a rule, active = well fitted curve in the direction sought with a large enough effect; inconclusive = small, poorly fitted or top-dose-only effect, or another doubt; inactive = no such curve, though single readings can be large; an effect the other way counts as inactive or inconclusive. Potency is the fitted concentration of half-maximal effect.

SMILES | HepG2 tox | DT40 TDP1 no CPT | ATXN2 expr inh | S2 tox | TGFb inhibitor | DT40 TDP1 CPT
OCC(S)CS (stereo not given) | . | 17µM* | . | . | . | ?
Cc1nc([N+](=O)[O-])c(Br)n1Cc1ccc(Cl)c(Cl)c1 | -118% | 2.6µM* | . | 20µM* | ? | 5.2µM*
CC(=O)Nc1ccc(S(=O)(=O)N2CCC(c3nnc(-c4ccc(C)cc4)o3)CC2)cc1 | -50% | 21µM* | 20µM*! | 18µM* | ? | ?
O=C(NCc1cccnc1)c1ccc2sc([C@H]3C[C@H](O)[C@@H](CO)O3)nc2c1 | 1% | 3% | 4% | i | 9% | -10%
O=C(NCCc1ccccc1C(F)(F)F)C1CCC(=O)N(C2CC2)C1 (stereo not given) | 8% | -13% | 7% | i | 14% | -5%
COc1ccc(S(=O)(=O)N2CCCCC2)cc1NC(=O)c1ccc2c(c1)OCO2 | -28% | 15µM* | 8% | i | 2% | ?
O=C(NCCN1C(=O)S/C(=C\c2cccc(Cl)c2Cl)C1=O)C1=COCCO1 | -21% | 2.6µM* | -3% | ? | 5% | 1.5µM*
Cn1c(NCc2ccccc2)nc2c1c(=O)n(Cc1ccc(Br)cc1)c(=O)n2C | -53% | ? | -17% | i | 0% | ?
Cc1cccc(OCc2n(CC(=O)OC3CC(C)CCC3C(C)C)c3ccccc3[n+]2C)c1 (stereo not given) | 20µM* | 5.8µM* | ? | . | 16µM* | 5.2µM*
CCCCNc1c(-c2ccc(Sc3ccc(OC)cc3)cc2)nc2cc(C)ccn12 | -18% | -86% | ? | ? | ? | ?
CCN(CC(=O)NCc1cccs1)S(=O)(=O)c1c(F)cccc1F | 2% | -35% | . | i | -2% | -19%
Cn1c(C(C#N)C(=O)c2sc3ccccc3c2Cl)nc2ccccc21 (stereo not given) | -35% | 16µM* | -25% | ? | -29% | ?
Nc1ccc(S(=O)C(F)(F)F)cc1 (stereo not given) | -1% | 7% | -11% | i | ? | 0%
CCOc1ccc(N(C)c2ccc(/C=C3/SC(=S)NC3=O)cc2)cc1 | -26% | 16µM* | 0% | i | -23% | ?
Cc1nn(C(C)C(=O)NCc2ccccc2Cl)c(=O)c2c1sc1ccccc12 (stereo not given) | -17% | ? | -3% | i | 0% | ?
CCOc1cccc(C2c3c(oc4ccc(F)cc4c3=O)C(=O)N2c2cc(C)ccn2)c1 (stereo not given) | -1% | 23µM* | 3% | i | 4% | 16µM*
CCCOc1ccc(-c2nonc2NC(=O)c2ccco2)cc1OCCC | -16% | ? | -14% | i | 6% | ?
COc1ccc(Cn2nnnc2C(c2cc3ccc(OC)cc3[nH]c2=O)N2CCCCCC2)cc1 (stereo not given) | 3% | 23µM* | -2% | i | -18% | 16µM*
COc1ccc(C2=C/C(=C\c3cccc(OC(C)=O)c3)C(=O)O2)cc1 | -1% | ? | -2% | i | 0% | ?
Cc1ccc2c(=O)cc(C(=O)Nc3c(C(=O)Nc4cccc(Cl)c4)oc4ccccc34)oc2c1 | 3% | -12% | 4% | i | 17% | 8%
Cc1ccc(-n2c(O)c(C=NC3CCS(=O)(=O)C3)c3ccccc3c2=O)cc1C (stereo not given) | 1% | 18µM* | -12% | i | 2% | 10µM*
CC1(c2ccc3ccccc3c2)NC(=O)N(CC(=O)N2CCN(Cc3ccc(C#N)cc3)CC2)C1=O (stereo not given) | -31% | 2.1µM* | -31% | ? | -12% | 3.3µM*
O=C(O)CCSc1nc2ccccc2n1Cc1ccccc1 | -2% | 0% | -17% | i | ? | -11%
N#Cc1ccc(-c2nc3ccccc3nc2-c2ccccc2)cc1C#N | 4% | 18µM* | -1% | i | 42% | ?
N#Cc1ccc(OCc2nnc(SCC(=O)c3ccccc3)n2-c2ccccc2)cc1 | 17% | ? | -13% | i | -13% | 23µM*
SMILES | HepG2 tox | DT40 TDP1 no CPT | ATXN2 expr inh | S2 tox | TGFb inhibitor | DT40 TDP1 CPT
O=C1Nc2cc(Cl)ccc2Oc2cc(Oc3ccccc3)ccc21 | -24% | 21µM* | 14% | i | -16% | ?
CC1=NN(C(N)=S)C(=O)C1N=Nc1cccc([N+](=O)[O-])c1 (stereo not given) | -13% | -13% | 19% | ? | 0% | ?
CCCS(=O)(=O)NC(=O)C1(C)CCN(C(=O)COc2ccc(Cl)cc2Cl)C1 (stereo not given) | -2% | -17% | 9% | i | 8% | -3%
CCc1ccccc1NC(=O)C1CCCN(c2nnc(-n3c(C)ccc3C)s2)C1 (stereo not given) | -19% | 21µM* | . | . | . | 21µM*
Cc1cc(C(=O)NCc2nc(-c3cccc(NC(=O)c4ccccc4)c3)oc2C)nc(C)n1 | . | -18% | . | i | . | -4%[9.04 µM]
CCn1c(=O)n(CC)c2cc(N3CCCC3)c(NC(=O)c3ccc(C)c([N+](=O)[O-])c3)cc21 | -6% | 7.3µM* | -21% | i | 4% | 6.5µM*
Cc1ccc(OCCn2cc(C=O)c3ccccc32)cc1 | -14% | ? | ? | i | 11µM* | ?
Cn1cccc1C(NC(=O)c1ccccc1)C(Cl)(Cl)Cl (stereo not given) | -21% | ? | . | i | -17% | ?
C[C@H](NC(=O)c1ncn2c1C(=O)N[C@@H](C)C2)C(=O)OC(C)(C)C | -2% | -10% | -4% | i | -6% | 2%
CN(C)c1nc(-c2ccoc2)nc2ccccc12 | . | -25% | . | . | . | -14%
Cc1ccccc1CNC(=O)Cc1ccc(NC(=O)N2CCCCc3ccccc32)cc1 | -7% | 18µM* | -17% | ? | -1% | ?
Cc1ccc(C(=O)NCC(=O)Nc2ccncc2)cc1C | 0% | -25% | 4% | i | 2% | -20%
Cc1oc2ncn(C)c(=O)c2c1C(=O)NCCCN1CCCC(C)C1 (stereo not given) | -5% | -3% | -5% | i | -21% | 10%
O=C(CSc1ccccn1)Nc1nonc1[N+](=O)[O-] | 13µM* | 4.1µM* | . | 13µM* | 11µM* | 3.7µM*
Nc1nc2c(ncn2C2C[C@H](O)[C@@H](CO)O2)c(=O)[nH]1 (stereo not given in full) | 4% | 6.5µM* | 0% | i | 3% | 10µM*
CCC(C)Nc1nc(SC(C(C)=O)C(C)=O)nc(N(C)C)n1 (stereo not given) | 0% | ? | -4% | i | -2% | -23%
O=S1(=O)N[C@@H](CC2CCCCC2)COc2cc(Br)ccc21 | -19% | ? | 0% | i | -25% | 15µM*
COc1ccc(OC)c(CNC(=O)c2nn(C)c3c2CSc2ccccc2-3)c1 | -1% | ? | . | . | ? | 21µM*
